# From article PMC4336329 (PLoS ONE, 2015)
# Among all 310,000 compounds or so, about 14,000 (4.5%) showed an effect of 50% or more. Effects have a minus sign here. The sample holds strong results, similar compounds and a random draw of the others, so the mix is not that of the screen.
# Molecular target: human ether-à-go-go-related gene (hERG) potassium channel (human, UniProt Q12809)
# Assay: primary screen, population patch clamp on CHO cells stably expressing hERG; higher = less effect of the substance
# 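Also: peak tail current of the secondary pulse compared with the same well before compound.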
# human ether-à-go-go-related gene (hERG) potassium channel, sequence (Q12809 whole entry, looked up): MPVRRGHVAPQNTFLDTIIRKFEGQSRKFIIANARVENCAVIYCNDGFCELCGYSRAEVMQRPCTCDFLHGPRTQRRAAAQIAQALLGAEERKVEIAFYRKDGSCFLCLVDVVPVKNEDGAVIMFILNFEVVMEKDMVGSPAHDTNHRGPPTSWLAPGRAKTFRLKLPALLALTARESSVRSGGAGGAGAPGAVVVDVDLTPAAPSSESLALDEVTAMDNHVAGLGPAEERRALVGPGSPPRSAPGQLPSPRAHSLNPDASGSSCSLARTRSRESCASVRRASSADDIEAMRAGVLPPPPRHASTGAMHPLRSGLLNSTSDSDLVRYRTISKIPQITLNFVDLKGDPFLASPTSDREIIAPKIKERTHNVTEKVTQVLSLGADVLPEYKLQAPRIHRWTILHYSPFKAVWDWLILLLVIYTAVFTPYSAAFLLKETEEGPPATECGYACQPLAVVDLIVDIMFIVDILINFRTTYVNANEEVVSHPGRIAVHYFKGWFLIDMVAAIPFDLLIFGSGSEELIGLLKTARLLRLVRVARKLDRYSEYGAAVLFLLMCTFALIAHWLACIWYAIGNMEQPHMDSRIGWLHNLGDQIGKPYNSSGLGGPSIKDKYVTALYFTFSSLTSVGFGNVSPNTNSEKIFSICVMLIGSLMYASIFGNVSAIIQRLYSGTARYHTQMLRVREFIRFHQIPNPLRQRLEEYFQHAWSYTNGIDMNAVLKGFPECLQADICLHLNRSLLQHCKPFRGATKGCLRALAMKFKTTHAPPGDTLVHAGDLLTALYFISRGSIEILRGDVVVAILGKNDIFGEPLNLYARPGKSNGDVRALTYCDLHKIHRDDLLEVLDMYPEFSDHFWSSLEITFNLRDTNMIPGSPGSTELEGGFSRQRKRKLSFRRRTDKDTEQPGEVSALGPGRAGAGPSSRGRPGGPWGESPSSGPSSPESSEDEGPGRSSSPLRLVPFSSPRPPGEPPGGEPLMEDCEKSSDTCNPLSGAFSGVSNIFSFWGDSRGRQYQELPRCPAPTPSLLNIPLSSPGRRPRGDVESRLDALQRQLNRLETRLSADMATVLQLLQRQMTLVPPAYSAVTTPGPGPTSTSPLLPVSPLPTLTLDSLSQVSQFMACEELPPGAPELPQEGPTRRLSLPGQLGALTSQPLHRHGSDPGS
row,SMILES,"hERG current change (%, negative = inhibition) at 10uM"
1,COc1ccc(NC(=O)Cn2c(=O)oc3cc(S(=O)(=O)N4CCCC4)ccc32)c(OC)c1,7.38%
2,Cc1[nH]c2ccc(OC(F)(F)F)cc2c1CCNCc1ccc(Cl)cc1.O=C(O)C(=O)O,-34.5%
3,CCC(=O)N1CCCc2cc(S(=O)(=O)N3CCN(c4ccccc4F)CC3)ccc21,-23.7%
4,CC1(C)Cc2c(C#N)c(NCCN3CCOCC3)nc(-c3ccco3)c2CO1,-6.23%
5,COc1ccc2ccccc2c1CNCCc1ccccc1.Cl,-53.1%
6,Cc1ccccc1N1CCN(S(=O)(=O)c2ccccc2)CC1,0.732%
7,COc1ccc(NC(=O)c2ccccc2Oc2ccccc2)c(OC)c1,1.42%
8,O=C(Nc1ccc2c(c1)CCC2)C1CCCN(c2ncccn2)C1 (centres unmarked),-2.53%
9,O=C(CSc1ccc2c(c1)OCCO2)NCCc1ccc(Cl)cc1Cl,-8.94%
10,COC(=O)CCCC[C@@H]1SC[C@@H](NC(=O)OC)[C@@H]1NC(=O)OC,5.49%
11,O=c1c2ccccc2c(=O)n(-c2ccccc2)n1CCCCBr,-63.5%
12,O=C(COc1ccc(Br)cc1)N1CCN(Cc2ccc3c(c2)OCO3)CC1,-53.9%
13,CCNC(=O)CN(c1ccc(C)cc1)S(=O)(=O)c1ccc(SC)cc1,-19%
14,Cc1c(CC(=O)NCCCC(=O)O)c(=O)oc2cc3c(cc12)CCC(C)(C)O3,-64.5%
15,CCOC(=O)C1(CC2CC2)CCN(Cc2ccc(OC)cc2F)CC1,-73.5%
16,COc1cccc(NC(=O)NCCCN2CCN(c3ccc(F)cc3)CC2)c1,-73.2%
17,O=C(CCc1c[nH]c2ccccc12)N/N=C/c1ccc2c(c1)OCO2,6.33%
18,C/C(N)=C(/C#N)C(=O)COC(=O)c1cccc2ccccc12,-8.17%
19,O=C(CSc1nc2c(sc3ccccc32)c(=O)n1Cc1ccccc1)NCC1CCCO1 (centres unmarked),16.8%
20,CCC(C)c1ccc(S(=O)(=O)N2CCN(c3ccccn3)CC2)cc1 (centres unmarked),24.6%
21,O=S(=O)(c1cccc(F)c1)N1CCN(Cc2ccc3c(c2)OCO3)CC1,-35.8%
22,CC(=O)c1cccc(CN(C)CC2CCCN(CCc3ccccc3C)C2)c1 (centres unmarked),-28.8%
23,COCCNC(=S)N(Cc1cccnc1)Cc1ccc(OC)c(OC)c1.O=C(O)C(=O)O,9.52%
